TEAD-YAP block = TEAD-YAP interaction inhibition; 640,000 compounds, 1.4% hits; HEK-TIYL cells, TEAD-Gal4/YAP UAS-luciferase luminescence; AID 1259422; inhibition, % at 9.12 µM; in the data active = inhibition above about 32%;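 also: 0% = median of test compound wells and 100% = reference inhibitor wells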
GPR151 ag = human GPR151 activation. Q8TDV0. PathHunter beta-arrestin GPR151 cells, luminescence. activation, % at 11.2 µM. 650,000 compounds, 1% hits. AID 1508602; in the data active = activation above about 4.9%;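 also: 0% = median of compound wells and 100% = cells with positive control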
Target sequence (Q8TDV0 whole entry, looked up): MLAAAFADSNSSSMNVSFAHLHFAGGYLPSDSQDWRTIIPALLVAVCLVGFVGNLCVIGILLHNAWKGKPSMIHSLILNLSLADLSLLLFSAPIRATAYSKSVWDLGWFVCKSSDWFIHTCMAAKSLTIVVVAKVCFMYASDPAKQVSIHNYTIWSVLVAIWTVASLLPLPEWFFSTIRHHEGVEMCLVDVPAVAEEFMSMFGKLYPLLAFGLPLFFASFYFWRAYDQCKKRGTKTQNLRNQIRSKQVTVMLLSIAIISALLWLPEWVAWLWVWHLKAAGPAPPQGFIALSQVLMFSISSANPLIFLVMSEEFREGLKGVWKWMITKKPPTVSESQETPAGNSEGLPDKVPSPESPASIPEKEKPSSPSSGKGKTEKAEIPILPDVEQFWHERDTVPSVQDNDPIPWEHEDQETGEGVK
FBW7 act = human FBW7 E3 ligase activation, primary screen | AlphaScreen FBW7–phospho-cyclin E peptide binding, activator screen | normalized activity (activation), % at 26.1 µM | 650,000 compounds, 0.13% hits | AID 1259310; in the data active = normalized activity above about 1.9%;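 also: purified mutant Fbw7 with reduced substrate affinity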
MITF primary = human MITF inhibition, primary screen | O75030 | inhibition, % at 2.6 µM | AlphaScreen MITF homodimerization, bead proximity signal | AID 1259374 | 650,000 compounds, 0.91% hits; in the data active = inhibition above about 50%;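 also: 0% = vehicle wells with protein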
* = called active by the depositor. A selection: hits, their analogues and other compounds. The true share with any hit is near 3.5%.

COc1cc(C(=O)Nc2ccccc2C(=O)NCCc2ccccc2)cc(OC)c1OC was read as TEAD-YAP block 38.9*, GPR151 ag 0.4, FBW7 act 0.0 and MITF primary -7.5.
Screening CCNc1ccc(C(=O)NN)cc1[N+](=O)[O-] returned TEAD-YAP block 35.0*, GPR151 ag 2.2, FBW7 act -0.3 and MITF primary 0.3.
Screening O=C(CN1CCCC1)Nc1ccc(-c2nc3cc(NC(=O)CN4CCCC4)ccc3o2)cc1 returned TEAD-YAP block 36.4*, GPR151 ag 0.3, FBW7 act 0.0 and MITF primary -2.9.
Screening CCOC(=O)CSC1=C(C#N)C(c2ccc(C)s2)CC(=O)N1 (centres undefined) returned TEAD-YAP block 53.9*, GPR151 ag -1.4, FBW7 act 0.0 and MITF primary 19.6.
Screening COc1ccccc1NC1=C/C(=N/S(=O)(=O)c2ccccc2)c2ccccc2C1=O returned TEAD-YAP block 47.7*, GPR151 ag -0.8, FBW7 act -0.6 and MITF primary 71.2*.
For CCCn1c(=O)c(C(=O)Nc2cccc(C(F)(F)F)c2)c(O)c2ccccc21 the results were TEAD-YAP block 10.4, GPR151 ag -1.2, FBW7 act 0.2 and MITF primary 0.8.
`CCOC(=O)C1(CC2CCCCO2)CCN(Cc2cnc(SC)nc2)CC1` (centres undefined) gave TEAD-YAP block -8.9, GPR151 ag 2.0, FBW7 act 0.0 and MITF primary -0.4.
Screening N#CC1=C(N)C(C#N)(C#N)C(c2ccc(O)cc2)C2CCCC=C12 (centres undefined) returned TEAD-YAP block 11.0, GPR151 ag 0.3, FBW7 act 0.0 and MITF primary -10.2.
Screening COc1cc(Nc2nccn3c(-c4ccc(F)cc4)cnc23)cc(OC)c1OC returned TEAD-YAP block 50.7*, GPR151 ag -0.3, FBW7 act 0.0 and MITF primary 2.7.
Screening Cc1cc2nnn(C[C@@H](C)NC(=O)Cc3ccsc3)c2cc1C returned TEAD-YAP block 3.9, GPR151 ag -0.3, FBW7 act 0.3 and MITF primary 10.7.
`OC[C@@H]1CCCN1c1ccnc2c(-c3ccccc3F)cnn12` gave TEAD-YAP block 90.3*, GPR151 ag -3.2, FBW7 act -0.2 and MITF primary -13.5.
Screening O=C(C1CCN(Cc2ccccc2F)CC1)N1CCc2ccccc2C1 returned TEAD-YAP block 6.2, GPR151 ag -0.6, FBW7 act 0.2 and MITF primary 49.2.
COc1ccc2c(c1OC)C(=O)OC2OC(C)=O (centres undefined) was read as TEAD-YAP block 24.5, GPR151 ag -0.5, FBW7 act 0.0 and MITF primary 1.9.
For Nc1cccc(-c2nc(Nc3ccccc3)c3ncn(-c4ccsc4)c3n2)c1 the results were TEAD-YAP block 49.4*, GPR151 ag -0.1, FBW7 act 0.0 and MITF primary 1.1.
Screening CCCNC(=O)c1cccc(Nc2ccnn2C)n1 returned TEAD-YAP block 4.9, GPR151 ag 0.0, FBW7 act 0.1 and MITF primary 26.8.
`COc1ccc(C=O)cc1OS(=O)(=O)c1ccc(Cl)cc1` gave TEAD-YAP block 24.8, GPR151 ag -0.7, FBW7 act 0.1 and MITF primary 4.5.
`Cc1ccc(CN2C(=O)C3C(C(=O)Nc4ccc(F)c(Cl)c4)C4C=CC3(O4)C2C(=O)NC2CCCC(C)C2C)cc1` (centres undefined) gave TEAD-YAP block -8.7, GPR151 ag 1.0, FBW7 act -0.1 and MITF primary -23.1.
For O=C(c1cccc(Cl)c1)N1CCN(C2CCC(c3ccccc3)CC2)CC1 (centres undefined) the results were TEAD-YAP block 3.9, GPR151 ag 0.3, FBW7 act 0.2 and MITF primary 38.7.
`CCCOc1ccc(C2NC(=O)NC(C)=C2C(=O)OC2CCCC2)cc1` (centres undefined) gave TEAD-YAP block 55.6*, GPR151 ag -0.6, FBW7 act 0.0 and MITF primary -7.8.
Screening O=S(=O)(c1ccc(-c2ccccc2)cc1)N1CCN(c2ccc(NCC3CCCO3)nn2)CC1 (centres undefined) returned TEAD-YAP block 5.3, GPR151 ag 0.8, FBW7 act -0.3 and MITF primary -7.8.
For COc1ccccc1Nc1nc2nonc2nc1Nc1cccc(Br)c1 the results were TEAD-YAP block 21.0, GPR151 ag 0.2, FBW7 act -0.3 and MITF primary 2.4.
COC(=O)C1=C(C)NC(=O)NC1c1cn(-c2ccccc2)nc1-c1ccc(Br)cc1 (centres undefined) was read as TEAD-YAP block -8.7, GPR151 ag 0.1, FBW7 act 0.2 and MITF primary -2.8.
For CCN(c1ncnc(N)c1[N+](=O)[O-])C1CCCCC1 the results were TEAD-YAP block 51.3*, GPR151 ag 0.2, FBW7 act -0.3 and MITF primary 21.3.
Screening Cc1cc2nc3s/c(=C/c4ccc(N5CCN(C)CC5)c([N+](=O)[O-])c4)c(=O)n3c2cc1C returned TEAD-YAP block 37.7*, GPR151 ag -1.7, FBW7 act 0.0 and MITF primary -6.0.

Compound activity: PubChem BioAssay, The Scripps Research Institute Molecular Screening Center
